STK33 kin inh: blocks human STK33 kinase activity. Q9BYT3. ADP-Glo luminescence, MBP substrate. inhibition, % at 12.5 µM. hit rate 0.44% among 27,000. AID 2322; in the data active = inhibition above about 20%; inconclusive = no clear call, values can overlap the other calls
Target sequence (Q9BYT3 whole entry, looked up): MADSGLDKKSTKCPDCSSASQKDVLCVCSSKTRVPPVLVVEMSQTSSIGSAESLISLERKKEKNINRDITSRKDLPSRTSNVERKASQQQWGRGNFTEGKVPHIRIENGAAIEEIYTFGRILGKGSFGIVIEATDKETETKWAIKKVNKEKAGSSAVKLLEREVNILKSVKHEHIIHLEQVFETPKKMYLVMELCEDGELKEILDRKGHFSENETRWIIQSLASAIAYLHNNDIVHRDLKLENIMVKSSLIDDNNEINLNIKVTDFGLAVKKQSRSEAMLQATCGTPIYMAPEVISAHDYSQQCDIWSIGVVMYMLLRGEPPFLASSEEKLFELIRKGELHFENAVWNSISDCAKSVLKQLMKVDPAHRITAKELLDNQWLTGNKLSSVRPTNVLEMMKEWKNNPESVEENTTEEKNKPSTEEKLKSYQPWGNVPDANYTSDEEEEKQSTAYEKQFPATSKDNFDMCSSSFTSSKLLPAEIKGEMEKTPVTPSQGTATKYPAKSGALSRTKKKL
PD-1 reverse act: activators reversing PD-1 mediated T-cell inhibition. primary human CD4 T cells, PD-L1 beads, CellTiter-Glo 96 h. activation, % (no concentration beside the values). 29,000 tested, under 10 active. AID 2316; call rule not given here;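 also: 0% = median vehicle wells and 100% = positive control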
NOMO-1 viab: STK33 inhibitor candidate reducing NOMO-1 cell viability. hit rate 7.5% among 37,000. NOMO-1 AML viability, CellTiter-Glo luminescence, 72 h. AID 2330. inhibition, % (no concentration beside the values); in the data active = inhibition above about 80%; inconclusive = no clear call, values can overlap the other calls
Numbers without * were called inactive; ? = inconclusive; . = not tested or not shown. Shown is part of a subset that was picked to be rich in hits.

SMILES	STK33 kin inh	PD-1 reverse act	NOMO-1 viab
C[C@H](CO)N1C[C@H](C)[C@H](CN(C)Cc2ccc(C(=O)Nc3ccccc3N)cc2)Oc2ccc(NC(=O)Nc3cccc4ccccc34)cc2C1=O	.	-0.5	?
Cc1ccnc(NC(c2ccsc2)c2ccc3ccc(C)nc3c2O)c1 (stereo not given)	2.8	-17.2	89.1*
Cc1c(CO)c2ccccc2n1Cc1ccccc1C#N	3.6	-5.4	120.9*
C=C1[C@H](OC(=O)C(C)CC)[C@@H](OC(=O)C(C)C)[C@@H](O)C(C)(C)/C=C\[C@H](C)C(=O)[C@@]2(O)C[C@H](C)[C@H](O)[C@@H]2[C@H]1OC(=O)C(C)CC (stereo not given in full)	-9.1	55.9*	60.4
CC(C)NC(=O)N(C)C[C@H]1Oc2c(NC(=O)C3CCOCC3)cccc2C(=O)N([C@H](C)CO)C[C@H]1C	.	1.8	4.6
C[C@@H]1CN([C@H](C)CO)C(=O)c2cccc(NC(=O)Nc3ccc(C(F)(F)F)cc3)c2O[C@@H]1CN(C)C(=O)Nc1ccc2c(c1)OCO2	.	-3.1	111.8*
C[C@@H]1CN([C@H](C)CO)C(=O)c2cc(NS(=O)(=O)c3cccs3)ccc2O[C@H]1CN(C)CC1CC1	2.2	.	16.0
CC(=O)Nc1ccc(NC(=O)CSc2nc3sc(C)c(C)c3c(=O)n2C)cc1	-5.9	0.8	39.9
C[C@@H]1CN([C@H](C)CO)C(=O)Cc2cc(NC(=O)Nc3cccc4ccccc34)ccc2O[C@@H]1CN(C)S(=O)(=O)c1cn(C)cn1	-0.8	.	-29.7
C[C@H](CO)N1C[C@H](C)[C@H](CN(C)S(C)(=O)=O)Oc2ccc(N(C)C)cc2C1=O	1.4	0.8	13.3
C[C@H](CO)N1C[C@H](C)[C@@H](CN(C)CC2CCCCC2)Oc2c(NC(=O)Nc3ccccc3)cccc2C1=O	.	-3.2	?
C[C@H](CO)N1C[C@H](C)[C@H](CN(C)Cc2ccc(Cl)c(Cl)c2)Oc2c(NS(=O)(=O)c3ccc(F)cc3)cccc2C1=O	.	-2.8	91.3*
Cc1noc(C)c1NC(=O)Nc1ccc2c(c1)CC(=O)N([C@@H](C)CO)C[C@@H](C)[C@@H](CN(C)Cc1ccc(C(=O)Nc3ccccc3N)cc1)O2	.	0.2	36.2
CSc1ccccc1C(=O)Nc1ccccc1C(=O)NCc1ccco1	-4.3	1.8	2.6
C[C@H](CO)N1C[C@H](C)[C@H](CN(C)Cc2ccc(C(=O)Nc3ccccc3N)cc2)Oc2ccc(N(C)C)cc2CC1=O	.	-1.8	141.1*
C[C@H](CO)N1C[C@H](C)[C@@H](CN(C)Cc2ccc(C(=O)Nc3ccccc3N)cc2)Oc2c(NS(=O)(=O)c3ccc(Cl)cc3)cccc2C1=O	.	-0.2	51.2
C[C@@H]1CN([C@@H](C)CO)C(=O)c2cccc(NC(=O)c3ccc(-c4nccs4)cc3)c2O[C@@H]1CN(C)Cc1ccc(Cl)c(Cl)c1	.	-2.6	51.6
C[C@@H]1CCCCO[C@H](CN(C)C(=O)c2ccccc2)[C@@H](C)CN([C@H](C)CO)C(=O)c2cc(NS(=O)(=O)c3cn(C)cn3)ccc2O1	-3.2	1.9	0.4
C[C@@H]1O[C@@H](O[C@@H]2[C@@H](O)[C@H](C)O[C@@H](OC[C@H]3O[C@@H](Oc4c(-c5ccc(O)cc5)oc5cc(O)cc(O)c5c4=O)[C@H](O)[C@@H](O)[C@H]3O)[C@@H]2O)[C@H](O)[C@H](O)[C@H]1O	-0.8	1.1	4.2
C[C@H](CO)N1C[C@H](C)[C@H](CN(C)Cc2ccc3c(c2)OCO3)Oc2ccc(NC(=O)CCC(F)(F)F)cc2C1=O	.	0.2	92.0*
CN(CC(=O)Nc1cccc(I)c1)S(=O)(=O)c1ccc(Cl)cc1	-2.4	1.0	-13.9
COc1ccc(CN(C)C[C@@H]2Oc3ccc(NS(=O)(=O)c4ccc(OC)cc4)cc3CC(=O)N([C@H](C)CO)C[C@@H]2C)cc1	1.4	2.4	44.8
COc1ccc(Br)cc1C(Nc1ccccn1)c1cc(Cl)c2cccnc2c1O (stereo not given)	6.9	.	114.3*
C[C@H]1CN([C@@H](C)CO)C(=O)c2cccc(NS(=O)(=O)c3ccc(Cl)cc3)c2O[C@@H]1CN(C)S(=O)(=O)c1ccc(F)cc1	.	0.1	11.5
CC1(C)C(=O)[C@@H]2C[C@@]3(O)C4=CC(=O)O[C@@H](c5ccoc5)[C@]4(C)CCC3[C@@](C)(C2=O)[C@H]1CC(=O)O (stereo not given in full)	2.9	.	2.3
SMILES	STK33 kin inh	PD-1 reverse act	NOMO-1 viab
Cc1cc(C)cc(OCC(=O)Nc2cc(-c3nc4ccc(C)cc4o3)ccc2C)c1	10.6	-5.5	105.4*
C[C@H]1CN([C@@H](C)CO)C(=O)c2cccc(NC(=O)C3CCCCC3)c2O[C@@H]1CN(C)Cc1ccc(C(F)(F)F)cc1	.	0.8	91.0*
COc1c(-c2ccccc2)oc2c(OC)c(O)cc(O)c2c1=O	3.6	0.5	5.6
COc1ccc(CN(C)C[C@H]2Oc3c(NC(=O)Nc4cccc5ccccc45)cccc3C(=O)N([C@H](C)CO)C[C@H]2C)cc1	.	-1.3	45.8
C[C@H](CO)N1C[C@H](C)[C@@H](CN(C)Cc2ccc(C(=O)Nc3ccccc3N)cc2)Oc2ccc(NS(=O)(=O)c3ccc(F)cc3)cc2C1=O	.	1.8	48.4
COC(=O)c1c(NC(=O)Cc2ccccc2[N+](=O)[O-])sc2c1CCCC2	5.7	.	32.6
C=CCNC(=O)[C@H]1[C@@H]2C(=O)O[C@@H](c3ccccc3)[C@@H](c3ccccc3)N2[C@@H](c2ccc(OCCO)cc2)[C@]12C(=O)Nc1ccc(C#CCC(C(=O)OC)C(=O)OC)cc12	11.5	.	.
CSc1ccc(/C=N/n2nnnc2Nc2ccccc2)cc1	.	-2.4	94.9*
COc1ccc(S(=O)(=O)N(C)C[C@H]2Oc3ccc(NC(=O)Nc4ccc(C(F)(F)F)cc4)cc3C(=O)N([C@H](C)CO)C[C@@H]2C)cc1	-0.4	-1.0	44.6
CC(C)C(NS(=O)(=O)c1ccc(Oc2ccccc2Cl)cc1)C(=O)O (stereo not given)	-1.0	.	-1.5
COc1ccc(OC)c(NC(=O)c2c(NC(=O)c3ccco3)sc3c2CCC3)c1	-2.8	4.3	0.2
COc1ccc(OC)c(S(=O)(=O)N(C)c2ccccc2C(=O)O)c1	-0.5	-0.5	36.3
CCN(CC)CCNc1ccc(CO)c2sc3ccccc3c(=O)c12	0.5	.	101.5*
COC(=O)C(C)c1ccc(C(=O)c2cccs2)cc1 (stereo not given)	-1.8	.	-5.9
C[C@H]1CN([C@@H](C)CO)C(=O)Cc2cc(NC(=O)Nc3cccc4ccccc34)ccc2O[C@H]1CN(C)C	-1.3	-1.2	-5.9

Source: PubChem BioAssay
